Measurements published in PubChem BioAssay (NCATS).
Inconclusive results are not listed. Calls of active or inactive are those of the source. Unless noted, calls come from the whole dose curve; as a rule, active = well fitted curve in the direction sought with a large enough effect; inconclusive = small, poorly fitted or top-dose-only effect, or another doubt; inactive = no such curve, though single readings can be large; an effect the other way counts as inactive or inconclusive.

What was measured:
[1] = target: Cytochrome P450 1A2 (Homo sapiens) (UniProt P05177); test: p450-cyp1a2 (AID 410; calls by dose curve; note: potency is the fitted concentration of half-maximal effect;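 for activity change, negative = inhibition: -100% = full effect of reference inhibitor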)
Method in brief: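 Inhibition was calculated relative to 57 uM furafylline (full inhibition). The reaction used human CYP1A2 at 20nM with Luciferin-ME at its Km, 100uM, driven by an NADPH-regenerating system for 60 min at room temperature.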

[2] = target: Glucocorticoid receptor (Homo sapiens) (UniProt P04150); test: GR-GFP Redistribution (AID 450;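 active = compounds whose dose series gives a full or clear partial fitted curve of increased nuclear translocation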; note: potency is the fitted concentration of half-maximal effect); conditions: U2OS GR-GFP nuclear translocation, laser cytometry, 2 h
[3] = target: Glucocorticoid receptor (Homo sapiens) (UniProt P04150); test: GR-EFC Redistribution (AID 451; calls by dose curve; note: potency is the fitted concentration of half-maximal effect); conditions: CHO-K1 GR-EFC translocation, beta-gal luminescence, 2 h
Method in brief: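 CHO-K1 cells stably expressing nuclear-localized β-gal enzyme acceptor and GR fused C-terminally to the enzyme donor fragment; ligand-driven nuclear translocation restores β-gal by complementation. Compounds titrated up to 46 uM final, 2 h at 37 °C; luminescence read.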

[4] = target: Mitogen-activated protein kinase 10 (Mus musculus) (UniProt Q61831); test: JNK3 AlphaScreen Assay (AID 530; active = well fitted curve in either direction with a large enough effect, not every such curve was filed as active;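 note: kinase came from lysate of stimulated human HepG2 cells; signal reports phosphorylation of biotinylated GST-cJun 1-79 at Ser73 with 10 µM ATP; % is set by controls: 0 for no effect and ±100 for the full control effect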)
Method in brief: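 JNK3 came from HepG2 lysates pre-activated with IL-1beta and TNF-alpha and phosphorylated biotinylated GST-cJun (1-79) at 10 uM ATP, pH 7.6, room temperature. Compounds were titrated. AlphaScreen signal used anti-phospho-cJun (Ser73) antibody.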

[5] = target: 3',5'-cyclic-AMP phosphodiesterase 4B (Homo sapiens) (UniProt Q07343); test: qHTS Assay for Inhibitors of PDE-IV (AID 607; active = well fitted activation curve with a large enough effect in the main read-out, with a control signal flat, not every such curve was filed as active; note: % of control where 0% means no effect)
Method in brief: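 ACTOne HEK293 cells carry a modified cAMP-gated CNG channel and express endogenous PDE4; plated 1000 cells/well, compounds up to 22.9 uM final. Membrane-potential dye fluorescence (ex 535/em 590) was read; parental cells received 10 uM forskolin + 100 uM RO 20-1724.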

[6] = qHTS Assay for Lipid Storage Modulators (AID 1519; calls by dose curve); conditions: Drosophila S3 cells, BODIPY lipid droplet/cell ratio, laser cytometry, cells loaded with oleic acid; for activity change, negative = inhibition: at 57.5 µM (top of the series)
Method in brief: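 Cells seeded at 5,000 per well were treated with compounds over a concentration series and loaded with oleic acid (400 uM, as added). Lipid droplet fluorescence (488 nm excitation, 500-530 nm channel) was read by laser-scanning cytometry and normalized to 20 uM Triacsin C.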

[7] = target: Ubiquitin carboxyl-terminal hydrolase 1 (Homo sapiens) (UniProt O94782); test: Inhibitors of USP1/UAF1: Pilot qHTS (AID 504865);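 note: rhodamine fluorescence freed from ubiquitin-rhodamine substrate followed over time; top concentration of the series differs between compounds; % is set by controls: 0 for no effect and ±100 for the full control effect; nearly all actives have a fitted effect of over 35% in size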
Method in brief: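 Enzyme-free wells gave the negative control, while test wells held 1nM USP1/UAF1 preincubated with compound for 15 min at room temperature. Ub-Rho at 150nM final started the reaction, and fluorescence at 480/540 nm was recorded kinetically.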

[8] = target: DNA dC->dU-editing enzyme APOBEC-3G (Homo sapiens) (UniProt Q9HC16); test: qHTS for inhibitors of Vif-A3G interactions: Validation (AID 588379); note: 0% is about no effect
Method in brief: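 HeLa cells stably expressing Vif and A3G-eYFP, 700 cells/well, incubated overnight at 37 deg C, then exposed to compound overnight at 37 deg C. Inhibition of Vif-mediated degradation read as increased yellow fluorescence (Ex 488/Em 500-530) by laser-scanning cytometry.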

[9] = system: Zika virus NS2B-NS3 protease; test: Primary screen GU AMC qHTS for Zika virus inhibitors (AID 1347154);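 note: 0% = no-inhibitor control and -100% = no-enzyme control; nearly all actives have a fitted effect of over 70% in size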
Method in brief: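 Unlinked Zika NS2B hydrophilic domain/NS3 protease domain noncovalent complex (25 nM final) in 10 mM Tris-HCl pH 8.0, 0.01% Tween 20, with AMC peptide substrate. Fluorescence (ex 340, em 450 nm) change over 15 min, room temperature; percent inhibition fitted to 4-parameter Hill equation.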

[10] = Primary qHTS for small molecule stabilizers of the endoplasmic reticulum resident proteome: Secreted ER Calcium Modulated Protein (SERCaMP) assay (AID 1508630); note: % is set by controls: 0 for no effect and ±100 for the full control effect
Method in brief: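 GLuc-SERCaMP-expressing SH-SY5Y cells, pretreated 16 h with compound, are challenged with thapsigargin to empty ER calcium stores; after 4 h, coelenterazine is added directly to the medium and luminescence is imaged.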

[11] = AP1 Signaling Pathway (AID 357; active = well fitted curve in either direction with a large enough effect, not every such curve was filed as active; note: % is set by controls: 0 for no effect and ±100 for the full control effect); conditions: ME-180 AP-1-bla reporter, EGF-induced, beta-lactamase ratio, 5 h; at 38 µM (top of the series)
Method in brief: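 ME-180 cells with beta-lactamase reporter under AP-1 response element, stimulated with EC50 EGF; compounds tested in titration series, 5 h at 37 °C. CCF4 substrate added 2.5 h at room temperature; 460/530 nm emission ratio gave %activity and AC50.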

[12] = NFAT Signaling Pathway (AID 444; active = well fitted curve in either direction with a large enough effect, not every such curve was filed as active;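 note: carbachol stimulus at about its EC50 of 1 µM final; % is set by controls: 0 for no effect and ±100 for the full control effect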); conditions: Jurkat NFAT-bla M1, carbachol, beta-lactamase ratio, 5 h; at 38 µM (top of the series)
Method in brief: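 Jurkat cells carrying an NFAT-driven β-lactamase reporter and co-transfected muscarinic M1 receptor were treated with compound plus carbachol (1 uM final, an EC50 level) for 5 h at 37 °C. CCF4 loading followed for 1 h at RT; 460/530 nm ratio gave %activity.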

[13] = Stat Signaling Pathway (AID 446; active = well fitted curve in either direction with a large enough effect, not every such curve was filed as active); conditions: ME-180 SIE beta-lactamase reporter, IL-6 stimulated, 5 h; at 38 µM (top of the series)
Method in brief: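 ME-180 SIE-bla cells; overnight plating; cpd + IL-6 40 pM, 5 h, 37 C; LiveBLAzer 2.5 h RT; 460/530 nm emission ratio. Normalized to 300 pM IL-6 and 125 nM JAK inhibitor controls.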

[14] = target: Guanine nucleotide-binding protein G(i) subunit alpha-1 (Homo sapiens) (UniProt P63096); test: qHTS Assay for Inhibitors of RGS12 GoLoco Motif Activity (Green Fluorophore) (AID 879);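 note: 0% = labeled peptide with Gαi1 and full inhibition = labeled peptide alone without protein; negative values mean loss of peptide binding seen as reduced polarization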
Method in brief: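 Fluorescence polarization assay: 50 nM Gαi1 with 10 nM FITC-labeled RGS12 GoLoco peptide in 10 mM Tris pH 7.5, 150 mM NaCl, 0.1 mM GDP, 0.05% NP40, 10 min at room temperature with compound.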

[15] = target: Cytochrome P450 2C9 (Homo sapiens) (UniProt P11712); test: qHTS Assay for Inhibitors and Substrates of Cytochrome P450 2C9 (AID 883); note: % is set by controls: 0 for no effect and ±100 for the full control effect; nearly all actives have a fitted effect of over 60% in size
Method in brief: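 A luminogenic readout tracked human CYP2C9 (10nM) converting deoxyluciferin (100uM, at KM) in 25mM KPO4 during 60 min at 37C with regenerated NADPH. Values normalized to 57uM sulphaphenazole as complete inhibition.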

[16] = target: Cytochrome P450 2D6 (Homo sapiens) (UniProt P10635); test: qHTS Assay for Inhibitors and Substrates of Cytochrome P450 2D6 (AID 891);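 note: luciferin methyl ether substrate demethylated by CYP2D6 with NADPH regeneration; % is set by controls: 0 for no effect and ±100 for the full control effect; nearly all actives have a fitted effect of over 60% in size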
Method in brief: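 Human CYP2D6 (5 nM) with 30 uM Luciferin-ME EGE (at Km) in 100 mM KPO4, compound preincubated 10 min, then NADPH regeneration system for 60 min at room temperature. Luciferin read by luminescence; normalized to 1.43 uM quinidine.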

[17] = target: Cytochrome P450 2C19 (Homo sapiens) (UniProt P33261); test: qHTS Assay for Inhibitors and Substrates of Cytochrome P450 2C19 (AID 899); note: % is set by controls: 0 for no effect and ±100 for the full control effect; nearly all actives have a fitted effect of over 60% in size
Method in brief: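 NADPH-dependent conversion of Luciferin-H EGE (10uM, at KM) by 5nM enzyme in 50mM KPO4, 60 min at 37C following 10 min compound preincubation. Stopped with luciferin detection buffer; luminescence read after 20 min.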

[18] = Confirmation and Secondary Assay for Modulators of Hemoglobin Beta Chain Splicing at IVS2 654 locus (AID 910);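 note: per-well total GFP intensity by laser scanning cytometry after 2-day treatment; % of control where 0% means no effect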
Method in brief: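 HeLa cells stably carrying EGFP interrupted by mutant beta-globin IVS2-654 intron (CMV-driven) were treated with compound for 2 days at 37C; corrected splicing was scored as total peak GFP intensity per well (488 nm excitation, 500-520 nm emission).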

[19] = qHTS Assay for Identification of Small Molecule Agonists for Thrombopoietin (TPO) Signaling Pathway (AID 917); note: % is set by controls: 0 for no effect and ±100 for the full control effect
Method in brief: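 IL-3-dependent murine pro-B Ba/F3 cells, stably transfected with human TPO receptor and GpIIb-promoter luciferase, are incubated 24 hrs at 37 C with test compound and 26 pM TPO; luciferase signal is read after 10 min at room temperature.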

[20] = Confirmation and Secondary Assay for Modulators of Hemoglobin Beta Chain Splicing at IVS2 705 locus (AID 930);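 note: HeLa cells stably expressing the EGFP-705 splicing reporter; GFP fluorescence per well restored by corrected splicing of the IVS2-705 intron in EGFP; % of control where 0% means no effect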
Method in brief: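 Secondary splice-site specificity test uses HeLa expressing CMV-driven EGFP interrupted by IVS2-705; cells were treated 2 days at 37C with 500 nM antisense PNA as positive control.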

[21] = target: Muscarinic acetylcholine receptor M1 (Rattus norvegicus) (UniProt P08482); test: qHTS Assay for Antagonists of Acetylcholine Muscarinic M1 Receptor: Measurement of IP-One Response (AID 944); note: nearly all actives have a fitted effect of over 75% in size
Method in brief: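 Steps: plate transfected CHO-M1 cells overnight; add test compound, 10 min; add carbachol (200 nM, EC80) in stimulation buffer with LiCl; incubate 30 min; add labelled IP1 tracer and anti-IP1 antibody in lysis buffer; read HTRF after 10 min.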

[22] = target: Pyruvate kinase (Leishmania mexicana) (UniProt Q27686); test: qHTS Validation Assay for Inhibitors of Leishmania Mexicana Pyruvate Kinase (AID 945);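 note: 0% = DMSO only neutral control wells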
Method in brief: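 Read-out: luminescence from PKLight stop/detection reagent, data normalized to DMSO. Reaction: 0.2 nM E451W LmPYK, 0.5 mM PEP, 0.1 mM ADP, pH 7.2, 1 h room temperature.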

[23] = target: Pyruvate kinase PKM (Homo sapiens) (UniProt P14618); test: qHTS Assay for Activators of Human Muscle Pyruvate Kinase (AID 954; active = well fitted curve in the direction sought with a large enough effect, not every such curve was filed as active;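 note: 0% = uninhibited enzyme and -100% = no enzyme or full thiadiazolimine inhibition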)
Method in brief: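 Luminescence from a luciferase ATP-detection/stop reagent reported PKM2 activity. Reactions contained 0.1 nM purified human enzyme, 0.5 mM PEP, 0.1 mM ADP and 7 mM MgCl2 at pH 7.2, run 1 h at RT.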

[24] = target: alpha-glucosidase (Oryza sativa, rice) (UniProt Q653V4); test: Counterscreen for Glucocerebrosidase Inhibitors: qHTS Assay for Rice alpha-Glucosidase at pH 5.0 (AID 997);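 note: 0% = full activity with enzyme and -100% = basal without enzyme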
Method in brief: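 Rice alpha-glucosidase (4 nM final) with 400 uM 4-methylumbelliferyl-alpha-D-glucopyranoside in citrate buffer pH 5.0, 20 min at room temperature, stopped at pH 10; fluorescence 365/440 nm, compounds 0.7 nM–77 uM, AC50 from Hill fits.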

[25] = measured here: cell count channel max response
[26] = measured here: lipid channel max response

Chain of 3',5'-cyclic-AMP phosphodiesterase 4B (Homo sapiens) (Q07343 whole entry, looked up): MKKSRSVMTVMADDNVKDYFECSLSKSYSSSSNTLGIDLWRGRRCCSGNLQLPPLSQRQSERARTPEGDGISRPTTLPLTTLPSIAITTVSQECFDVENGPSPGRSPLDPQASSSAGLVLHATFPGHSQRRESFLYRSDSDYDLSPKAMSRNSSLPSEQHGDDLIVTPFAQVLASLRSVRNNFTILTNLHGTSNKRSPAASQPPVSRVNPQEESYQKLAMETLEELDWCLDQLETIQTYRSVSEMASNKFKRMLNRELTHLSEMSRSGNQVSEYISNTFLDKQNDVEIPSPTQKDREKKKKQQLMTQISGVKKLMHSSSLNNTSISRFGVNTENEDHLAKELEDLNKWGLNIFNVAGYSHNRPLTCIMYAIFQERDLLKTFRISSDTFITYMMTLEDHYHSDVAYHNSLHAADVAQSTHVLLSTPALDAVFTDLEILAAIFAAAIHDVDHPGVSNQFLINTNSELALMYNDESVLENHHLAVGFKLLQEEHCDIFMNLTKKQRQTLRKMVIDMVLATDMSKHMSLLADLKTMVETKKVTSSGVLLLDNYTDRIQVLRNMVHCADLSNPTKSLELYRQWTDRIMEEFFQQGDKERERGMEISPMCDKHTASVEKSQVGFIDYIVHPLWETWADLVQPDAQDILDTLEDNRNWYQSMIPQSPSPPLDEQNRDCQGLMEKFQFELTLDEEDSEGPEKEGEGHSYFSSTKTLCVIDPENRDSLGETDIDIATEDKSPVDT
Chain of Ubiquitin carboxyl-terminal hydrolase 1 (Homo sapiens) (O94782 whole entry, looked up): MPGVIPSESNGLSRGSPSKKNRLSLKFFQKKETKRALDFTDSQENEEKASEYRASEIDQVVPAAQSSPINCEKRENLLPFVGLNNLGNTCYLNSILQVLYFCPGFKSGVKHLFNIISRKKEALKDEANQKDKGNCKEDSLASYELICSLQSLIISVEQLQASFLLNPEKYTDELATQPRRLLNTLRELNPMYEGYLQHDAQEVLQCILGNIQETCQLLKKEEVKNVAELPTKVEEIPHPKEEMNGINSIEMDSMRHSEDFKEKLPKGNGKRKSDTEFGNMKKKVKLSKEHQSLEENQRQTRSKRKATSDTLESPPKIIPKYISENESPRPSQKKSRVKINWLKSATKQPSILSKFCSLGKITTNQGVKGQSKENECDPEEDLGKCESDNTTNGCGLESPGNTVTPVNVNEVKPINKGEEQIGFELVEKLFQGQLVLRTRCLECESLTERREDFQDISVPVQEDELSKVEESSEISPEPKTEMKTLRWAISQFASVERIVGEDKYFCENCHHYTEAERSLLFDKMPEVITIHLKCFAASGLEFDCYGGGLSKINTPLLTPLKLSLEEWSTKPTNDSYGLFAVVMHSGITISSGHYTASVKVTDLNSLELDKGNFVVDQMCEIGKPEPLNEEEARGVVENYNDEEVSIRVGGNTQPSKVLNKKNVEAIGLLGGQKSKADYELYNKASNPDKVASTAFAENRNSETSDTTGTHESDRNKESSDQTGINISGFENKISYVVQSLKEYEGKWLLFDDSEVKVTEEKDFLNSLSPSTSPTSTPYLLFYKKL
Chain of Glucocorticoid receptor (Homo sapiens) (P04150 whole entry, looked up, the tested form may be a part): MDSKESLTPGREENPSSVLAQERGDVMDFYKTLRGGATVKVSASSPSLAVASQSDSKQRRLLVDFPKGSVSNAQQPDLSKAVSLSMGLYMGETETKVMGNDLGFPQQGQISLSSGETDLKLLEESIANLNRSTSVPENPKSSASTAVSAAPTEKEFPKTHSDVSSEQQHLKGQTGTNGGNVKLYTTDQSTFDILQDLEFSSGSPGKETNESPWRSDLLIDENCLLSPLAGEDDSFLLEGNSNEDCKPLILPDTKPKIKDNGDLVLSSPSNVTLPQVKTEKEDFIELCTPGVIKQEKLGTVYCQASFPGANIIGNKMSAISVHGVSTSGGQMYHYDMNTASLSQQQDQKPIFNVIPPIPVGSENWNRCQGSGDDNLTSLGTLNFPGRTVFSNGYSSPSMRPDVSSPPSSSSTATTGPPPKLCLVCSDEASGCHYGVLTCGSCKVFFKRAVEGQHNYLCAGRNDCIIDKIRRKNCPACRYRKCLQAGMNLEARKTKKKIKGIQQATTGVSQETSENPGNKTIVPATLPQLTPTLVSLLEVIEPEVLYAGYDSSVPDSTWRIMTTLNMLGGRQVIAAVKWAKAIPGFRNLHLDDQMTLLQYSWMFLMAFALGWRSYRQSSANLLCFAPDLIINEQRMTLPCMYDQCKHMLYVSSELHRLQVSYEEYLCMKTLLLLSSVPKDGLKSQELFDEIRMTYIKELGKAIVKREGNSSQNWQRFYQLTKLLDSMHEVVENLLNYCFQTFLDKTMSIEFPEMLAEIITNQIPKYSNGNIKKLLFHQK
Chain of DNA dC->dU-editing enzyme APOBEC-3G (Homo sapiens) (Q9HC16 whole entry, looked up): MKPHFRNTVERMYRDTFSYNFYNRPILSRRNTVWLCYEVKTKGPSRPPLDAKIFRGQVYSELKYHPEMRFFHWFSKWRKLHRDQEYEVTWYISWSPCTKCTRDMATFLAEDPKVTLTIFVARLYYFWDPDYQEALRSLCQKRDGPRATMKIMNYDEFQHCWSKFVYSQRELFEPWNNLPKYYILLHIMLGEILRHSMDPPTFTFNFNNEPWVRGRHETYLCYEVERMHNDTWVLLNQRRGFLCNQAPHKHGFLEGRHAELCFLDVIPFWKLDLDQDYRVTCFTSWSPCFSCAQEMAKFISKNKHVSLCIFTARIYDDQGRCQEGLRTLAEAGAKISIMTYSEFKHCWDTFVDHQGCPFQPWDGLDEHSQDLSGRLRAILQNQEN
Chain of Muscarinic acetylcholine receptor M1 (Rattus norvegicus) (P08482 whole entry, looked up): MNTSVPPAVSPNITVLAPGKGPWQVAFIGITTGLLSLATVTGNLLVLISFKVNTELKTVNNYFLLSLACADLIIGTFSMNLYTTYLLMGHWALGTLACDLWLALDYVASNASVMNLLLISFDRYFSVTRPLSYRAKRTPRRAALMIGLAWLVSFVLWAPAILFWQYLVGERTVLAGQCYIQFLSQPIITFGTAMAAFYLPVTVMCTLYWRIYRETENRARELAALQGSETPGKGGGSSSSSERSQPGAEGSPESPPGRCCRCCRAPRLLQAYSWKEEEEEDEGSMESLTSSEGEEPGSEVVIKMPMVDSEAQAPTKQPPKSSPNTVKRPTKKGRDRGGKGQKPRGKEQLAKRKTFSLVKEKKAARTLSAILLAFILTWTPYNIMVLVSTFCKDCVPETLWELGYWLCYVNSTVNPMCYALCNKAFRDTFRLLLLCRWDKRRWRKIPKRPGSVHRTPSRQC
Chain of Cytochrome P450 1A2 (Homo sapiens) (P05177 whole entry, looked up): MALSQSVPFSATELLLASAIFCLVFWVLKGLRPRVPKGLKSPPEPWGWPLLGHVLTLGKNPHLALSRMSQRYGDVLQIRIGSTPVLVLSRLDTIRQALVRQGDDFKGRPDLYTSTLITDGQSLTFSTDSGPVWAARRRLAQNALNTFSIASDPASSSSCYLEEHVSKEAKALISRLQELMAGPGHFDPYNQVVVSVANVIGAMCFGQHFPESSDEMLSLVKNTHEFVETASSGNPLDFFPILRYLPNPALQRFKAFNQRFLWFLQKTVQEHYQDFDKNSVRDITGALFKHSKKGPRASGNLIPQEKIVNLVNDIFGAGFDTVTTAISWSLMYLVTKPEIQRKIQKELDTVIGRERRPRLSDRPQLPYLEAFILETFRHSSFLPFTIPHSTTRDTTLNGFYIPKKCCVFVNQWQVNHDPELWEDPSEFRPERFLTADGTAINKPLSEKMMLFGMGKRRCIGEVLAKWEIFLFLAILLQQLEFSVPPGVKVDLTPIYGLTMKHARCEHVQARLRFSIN
Chain of Pyruvate kinase PKM (Homo sapiens) (P14618 whole entry, looked up): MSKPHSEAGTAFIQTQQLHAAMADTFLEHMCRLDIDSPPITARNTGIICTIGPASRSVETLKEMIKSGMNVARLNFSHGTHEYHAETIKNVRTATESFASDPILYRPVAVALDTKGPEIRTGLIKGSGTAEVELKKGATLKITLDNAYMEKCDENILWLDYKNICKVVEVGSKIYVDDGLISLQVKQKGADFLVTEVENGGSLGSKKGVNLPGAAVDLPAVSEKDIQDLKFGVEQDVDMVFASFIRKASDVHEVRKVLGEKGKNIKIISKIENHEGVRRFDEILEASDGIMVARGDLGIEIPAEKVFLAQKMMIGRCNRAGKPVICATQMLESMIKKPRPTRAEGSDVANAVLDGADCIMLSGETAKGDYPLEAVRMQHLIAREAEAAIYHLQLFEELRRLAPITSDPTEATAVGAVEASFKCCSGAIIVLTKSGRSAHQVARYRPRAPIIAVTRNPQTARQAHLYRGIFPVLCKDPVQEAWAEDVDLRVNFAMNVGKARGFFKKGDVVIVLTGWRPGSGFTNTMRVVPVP
Chain of Guanine nucleotide-binding protein G(i) subunit alpha-1 (Homo sapiens) (P63096 whole entry, looked up): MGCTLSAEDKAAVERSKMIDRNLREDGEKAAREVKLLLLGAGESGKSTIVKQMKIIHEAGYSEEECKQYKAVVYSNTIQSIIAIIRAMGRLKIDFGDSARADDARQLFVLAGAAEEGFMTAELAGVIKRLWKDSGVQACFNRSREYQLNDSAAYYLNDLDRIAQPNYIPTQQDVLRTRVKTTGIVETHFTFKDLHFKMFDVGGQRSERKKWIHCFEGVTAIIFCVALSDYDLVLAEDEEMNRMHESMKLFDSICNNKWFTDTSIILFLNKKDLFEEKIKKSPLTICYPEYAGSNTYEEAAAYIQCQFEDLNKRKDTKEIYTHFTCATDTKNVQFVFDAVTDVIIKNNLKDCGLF

O=C(O)Cc1cc2ccccc2nc1C(=O)O
inactive: Potency [1] | Potency [2] > 46 µM | Potency [3] > 46 µM | Potency [4] | Potency [5] | activity change, negative = inhibition [6] -1.15% | Potency [7] | Potency [8] | Potency [9] | Potency [10]
1.68%: max response [6, 25]
0.785%: max response [6, 26]

O=C(O)[C@H]1CCCNC1
-1.72%: max response [6, 26]
inactive: activity change, negative = inhibition [11] 5.2% | activity change, negative = inhibition [12] 2.68% | activity, negative = inhibition [13] -8.68% | Potency [2] > 46 µM | Potency [3] > 46 µM | Potency [4] | Potency [5] | outcome [14] | Potency [15] | Potency [16] | Potency [17] | outcome [18] | Potency [19] | outcome [20] | Potency [21] | Potency [22] | outcome [23] | outcome [24] | activity change, negative = inhibition [6] -2.39% | Potency [8] | Potency [9] | Potency [10]
-0.0867%: max response [6, 25]

C[C@H](C[C@H](N)C(=O)O)C(=O)O
-13.2%: max response [6, 25]
inactive: Potency [2] > 46 µM | Potency [3] > 46 µM | Potency [4] | Potency [5] | activity change, negative = inhibition [6] -1.92% | Potency [7] | Potency [8] | Potency [9] | Potency [10]
active: Potency [1] 31.6 µM
-13.5%: max response [6, 26]

CC(N)=NCCC[C@H](N)C(=O)O
inactive: activity change, negative = inhibition [11] -5.19% | activity change, negative = inhibition [12] 5.13% | activity, negative = inhibition [13] -24.9% | Potency [2] > 46 µM | Potency [3] > 46 µM | Potency [4] | Potency [5] | outcome [14] | Potency [19] | Potency [21] | outcome [23] | outcome [24] | activity change, negative = inhibition [6] 4.11% | Potency [7] | Potency [8] | Potency [9] | Potency [10]
-3.8%: max response [6, 26]
-7.21%: max response [6, 25]
